For 40 molecules, nuclei count, inhibition and fluorescence slope results are on record in PubChem BioAssay.

Calls of active or inactive are those of the source.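 Rule for the calls, unless noted: active = visually confirmed hit in the image check and inhibition above 20%; inconclusive = visually confirmed hit but inhibition not above 20%; inactive = no visual hit in the image check.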

System in one assay: not listed separately
The experiment in a line: endothelial E-selectin expression blockers – imaging, HUVEC, immunofluorescence, MLSMR starter and 10KST1 sets, primary screen (AID 487).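 For inhibition: signal is fraction of cell area covered by stained E-selectin grains.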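 For nuclei count: 100% = median nuclei count of all wells on the same plate.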 As to conditions: HUVEC TNFalpha-induced E-selectin immunofluorescence imaging, at 2 µM; inhibition: stronger effect = higher value; nuclei count: measured here: cell number, toxicity.
`O=C1CCCC(O)=C1C=Nc1ccc2c(c1)oc1ccccc12`: the nuclei count was found to be 106% and the inhibition (as a rule, the drop in the measured response relative to a control, in per cent) is 24.8% (inactive).

As to `CCOC(=O)c1ccc(N(CC(=O)NC2CCCC2)C(=O)CNC(=O)c2ccco2)cc1`, the inhibition is -11.3% (inactive) and the nuclei count is 105%.

For the molecule `COc1cc(NS(=O)(=O)N2CCCC2)cc(OC)c1OC`, the inhibition was -115% (inactive) and the nuclei count was 128%.

Turning to `CCOc1ccc(N2CC(C(=O)NCCc3ccc(OC)c(OC)c3)CC2=O)cc1` (stereo not given), the inhibition was -59.3% (inactive) and the nuclei count was found to be 163%.

Turning to `Cn1c(=O)c(C(=O)Nc2cccnc2)c(O)c2ccccc21`, the inhibition is -74% (inactive) and the nuclei count was determined as 112%.

Turning to `COCCNC(=O)C(c1ccc(C)o1)N(Cc1ccc(OC)cc1)C(=O)Cn1nnc2ccccc21` (stereo not given), the inhibition is 25.3% (inactive) and the nuclei count was found to be 82.9%.

Regarding `O=C(c1cc2cc(Cl)cc(Cl)c2oc1=O)N1CCOCC1`, the nuclei count was 110% and the inhibition was -63.2% (inactive).

On to `COc1ccc2nc(N3CCC(C)CC3)c(C#N)cc2c1`, for which the nuclei count worked out at 66.6% and the inhibition is -59.3% (inactive).

As for `C/C(=C\c1ccco1)C1C(C#N)=C(N)OC2=C1C(=O)CC(C)(C)C2` (stereo not given), the nuclei count was found to be 106% and the inhibition is -87.8% (inactive).

As to `CCOC(=O)c1c(C)[nH]c(C)c1C(=O)COC(=O)CNC(=O)c1ccc(OCC)cc1`, the inhibition was -19.4% (inactive) and the nuclei count was found to be 104%.

Take `CCCCNC(=O)Cn1c(=O)n(C)c2ccccc21`: the inhibition was 35.9% (inactive) and the nuclei count is 103%.

Turning to `c1ccc(OCc2nc3ccccc3[nH]2)cc1`, the nuclei count is 132% and the inhibition was -77.6% (inactive).

For the molecule `O=C(CSc1nc2ccccc2s1)N1CCN(C(=O)c2ccco2)CC1`, the nuclei count is 102% and the inhibition is -45.3% (inactive).

In the case of `CCCSc1nc(N)c(C#N)c(-c2ccc(C)cc2)c1C#N`, the nuclei count turned out to be 141% and the inhibition is -31.9% (inactive).

Turning to `CN(C(=O)Cn1c(=O)n(CCCCC(=O)NC2CCCC2)c(=O)c2ccccc21)C1CCCCC1`, the nuclei count was found to be 117% and the inhibition was -15.5% (inactive).

Regarding `CC1(C)CNC(=O)CC(C)(C)N1O`, the inhibition was -66.8% (inactive) and the nuclei count amounted to 110%.

As for `COc1ccc(Cl)cc1Nc1nc(NCCO)nc(N2CCCC2)n1`, the inhibition was -6% (inactive) and the nuclei count worked out at 112%.

For the molecule `CCOC(=O)c1ccc(S(=O)(=O)Nc2cc(C(C)(C)C)no2)cc1`, the inhibition was -194% (inactive) and the nuclei count was 152%.

In the case of `CCCCCCn1c(SCC(=O)OC)nc2c1c(=O)[nH]c(=O)n2C`, the inhibition is 5% (inactive) and the nuclei count was found to be 91.4%.

For the molecule `COc1ccc(CCNC(=O)CSCc2n[nH]c(=O)[nH]2)cc1OC`, the inhibition was -97.5% (inactive) and the nuclei count worked out at 131%.

`COc1ccc(-c2nc3c(c(SCC(=O)N4CCOCC4)n2)COC(C)(C)C3)cc1`: the inhibition was 33% (inactive) and the nuclei count was found to be 117%.

As for `CN1CCN(CC(=O)N2c3ccccc3C(C)(c3ccccc3)CC2(C)C)CC1` (stereo not given), the nuclei count was found to be 146% and the inhibition was -183% (inactive).

As to `CCN(CC)CCOc1cccc(C(C)C)c1`, the inhibition was 1.1% (inactive) and the nuclei count worked out at 76.3%.

Regarding `O=C(CN1C(=O)CC(c2ccco2)Sc2ccccc21)Nc1ccccc1F` (stereo not given), the nuclei count was found to be 110% and the inhibition was -28.3% (inactive).

Take `COCCN(CC(=O)NCc1ccccc1)C(=O)CCC(=O)Nc1ccccn1`: the nuclei count came to 117% and the inhibition was 38.3% (inactive).

As to `CCCCc1cc(=O)oc2cc(OCC(=O)N(CC)CC)c(Cl)cc12`, the nuclei count is 123% and the inhibition was -56.9% (inactive).

Take `CC(=O)Nc1cccc(NC(=O)c2oc3ccccc3c2C)c1`: the inhibition was -9.3% (inactive) and the nuclei count amounted to 112%.

Regarding `CCN(CC)CCCn1c(=S)[nH]c2cc(Cl)ccc2c1=O`, the nuclei count stood at 97.4% and the inhibition was 6.9% (inactive).

For `CCn1c(SCC(=O)c2ccc(OC)cc2)nnc1C(C)NC(=O)c1ccc(OC)cc1` (stereo not given), the nuclei count is 129% and the inhibition was -41.9% (inactive).

In the case of `CCCCOC(=O)CN1C(=O)c2ccc(C(=O)OCCCC)cc2C1=O`, the inhibition was -48.1% (inactive) and the nuclei count turned out to be 88.2%.

As to `CC(C)CCNC(=O)C(c1cccs1)N(CC1CCCO1)C(=O)Cn1nnc2ccccc21` (stereo not given), the nuclei count came to 97.1% and the inhibition is -132% (inactive).

For the molecule `O=C(CNC(=O)c1ccccc1C(=O)O)c1ccccc1`, the inhibition is -147% (inactive) and the nuclei count turned out to be 124%.

For the molecule `CS(=O)(=O)N1CCCC(C(=O)N2CCOCC2)C1` (stereo not given), the nuclei count was determined as 116% and the inhibition was -142% (inactive).

With `Cc1ccc(NC(=O)C2CCCN2S(=O)(=O)c2cccc3cccnc23)cc1F` (stereo not given), the inhibition is -56.2% (inactive) and the nuclei count came to 100%.

With `Cc1cc(C(=O)NCCCN2CCOCC2)n(-c2ccccc2)n1`, the nuclei count is 115% and the inhibition was -29.6% (inactive).

With `CCc1nn(CC(=O)N2CCN(Cc3ccc4c(c3)OCO4)CC2)c(=O)c2cc3occc3n12`, the nuclei count is 105% and the inhibition was -0.9% (inactive).

Take `Cc1ccc2c(c1)nnn2C1CCN(C(=O)NC23CC4CC(CC(C4)C2)C3)CC1`: the inhibition is 19.9% (inactive) and the nuclei count was determined as 98.1%.

As for `CCN(CC)CCOC(=O)c1c(C)oc2ccc(O)cc12`, the nuclei count amounted to 106% and the inhibition is 30.6% (inactive).

`Cc1onc(-c2ccccc2Cl)c1C(=O)NCc1cccnc1`: the nuclei count turned out to be 92.3% and the inhibition is 8.5% (inactive).

Take `COc1cccc(NC(=O)c2ccco2)c1`: the nuclei count turned out to be 96.1% and the inhibition was 32.9% (inactive).

The target of another assay is Voltage-gated potassium channel subunit beta-2 (Rattus norvegicus) (UniProt P62483). The assay can be described thus: inhibitors of rat Kvbeta2 reductase activity – biochemical, NADPH fluorescence, primary screen (AID 622;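 active = fluorescence slope higher than the sample average by over 3 SD, cut at about -0.22 in these data, passing the limit was not always enough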;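 note: slope of raw intensity against log time taken from 70 to 1610 s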). The note with it: recombinant KvBeta, 4-cyanobenzaldehyde reduction, at 10 µM, stronger effect = higher value.
Sequence of Voltage-gated potassium channel subunit beta-2 (Rattus norvegicus) (P62483 whole entry, looked up): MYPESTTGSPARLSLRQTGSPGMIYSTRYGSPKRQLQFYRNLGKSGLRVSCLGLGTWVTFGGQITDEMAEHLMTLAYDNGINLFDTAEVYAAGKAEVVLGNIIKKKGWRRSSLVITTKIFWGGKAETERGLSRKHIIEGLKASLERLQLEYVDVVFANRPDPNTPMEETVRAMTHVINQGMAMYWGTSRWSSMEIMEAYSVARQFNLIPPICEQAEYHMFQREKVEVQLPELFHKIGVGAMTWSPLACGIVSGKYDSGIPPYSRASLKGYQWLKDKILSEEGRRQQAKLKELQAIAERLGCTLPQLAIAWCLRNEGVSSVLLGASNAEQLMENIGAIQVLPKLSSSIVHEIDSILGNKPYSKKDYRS
In the case of `O=C1CCCC(O)=C1C=Nc1ccc2c(c1)oc1ccccc12`, the fluorescence slope was -0.09 (active).

Regarding `CCOC(=O)c1ccc(N(CC(=O)NC2CCCC2)C(=O)CNC(=O)c2ccco2)cc1`, the fluorescence slope is -0.508 (inactive).

For `COc1cc(NS(=O)(=O)N2CCCC2)cc(OC)c1OC`, the fluorescence slope is -0.498 (inactive).

Regarding `CCOc1ccc(N2CC(C(=O)NCCc3ccc(OC)c(OC)c3)CC2=O)cc1` (stereo not given), the fluorescence slope is -0.456 (inactive).

Turning to `Cn1c(=O)c(C(=O)Nc2cccnc2)c(O)c2ccccc21`, the fluorescence slope was -0.479 (inactive).

As to `COCCNC(=O)C(c1ccc(C)o1)N(Cc1ccc(OC)cc1)C(=O)Cn1nnc2ccccc21` (stereo not given), the fluorescence slope is -0.648 (inactive).

`O=C(c1cc2cc(Cl)cc(Cl)c2oc1=O)N1CCOCC1`: the fluorescence slope is -0.48 (inactive).

For `COc1ccc2nc(N3CCC(C)CC3)c(C#N)cc2c1`, the fluorescence slope is -0.587 (inactive).

Turning to `C/C(=C\c1ccco1)C1C(C#N)=C(N)OC2=C1C(=O)CC(C)(C)C2` (stereo not given), the fluorescence slope is -0.303 (inactive).

`CCOC(=O)c1c(C)[nH]c(C)c1C(=O)COC(=O)CNC(=O)c1ccc(OCC)cc1`: the fluorescence slope was -0.456 (inactive).

In the case of `CCCCNC(=O)Cn1c(=O)n(C)c2ccccc21`, the fluorescence slope is -0.549 (inactive).

Consider `c1ccc(OCc2nc3ccccc3[nH]2)cc1`, for which the fluorescence slope was -0.392 (inactive).

As to `O=C(CSc1nc2ccccc2s1)N1CCN(C(=O)c2ccco2)CC1`, the fluorescence slope is -0.377 (inactive).

As to `CCCSc1nc(N)c(C#N)c(-c2ccc(C)cc2)c1C#N`, the fluorescence slope is -0.382 (inactive).

In the case of `CN(C(=O)Cn1c(=O)n(CCCCC(=O)NC2CCCC2)c(=O)c2ccccc21)C1CCCCC1`, the fluorescence slope was -0.478 (inactive).

As for `CC1(C)CNC(=O)CC(C)(C)N1O`, the fluorescence slope was -0.497 (inactive).

As for `COc1ccc(Cl)cc1Nc1nc(NCCO)nc(N2CCCC2)n1`, the fluorescence slope is -0.595 (inactive).

Turning to `CCOC(=O)c1ccc(S(=O)(=O)Nc2cc(C(C)(C)C)no2)cc1`, the fluorescence slope is -0.612 (inactive).

As to `CCCCCCn1c(SCC(=O)OC)nc2c1c(=O)[nH]c(=O)n2C`, the fluorescence slope is -0.42 (inactive).

In the case of `COc1ccc(CCNC(=O)CSCc2n[nH]c(=O)[nH]2)cc1OC`, the fluorescence slope is -0.476 (inactive).

Regarding `COc1ccc(-c2nc3c(c(SCC(=O)N4CCOCC4)n2)COC(C)(C)C3)cc1`, the fluorescence slope was -0.387 (inactive).

As for `CN1CCN(CC(=O)N2c3ccccc3C(C)(c3ccccc3)CC2(C)C)CC1` (stereo not given), the fluorescence slope is -0.353 (inactive).

Take `CCN(CC)CCOc1cccc(C(C)C)c1`: the fluorescence slope was -0.393 (inactive).

For `O=C(CN1C(=O)CC(c2ccco2)Sc2ccccc21)Nc1ccccc1F` (stereo not given), the fluorescence slope is -0.588 (inactive).

Turning to `COCCN(CC(=O)NCc1ccccc1)C(=O)CCC(=O)Nc1ccccn1`, the fluorescence slope was -0.506 (inactive).

Take `CCCCc1cc(=O)oc2cc(OCC(=O)N(CC)CC)c(Cl)cc12`: the fluorescence slope is -0.596 (inactive).

Turning to `CC(=O)Nc1cccc(NC(=O)c2oc3ccccc3c2C)c1`, the fluorescence slope is -0.521 (inactive).

Consider `CCN(CC)CCCn1c(=S)[nH]c2cc(Cl)ccc2c1=O`, for which the fluorescence slope was -0.514 (inactive).

On to `CCn1c(SCC(=O)c2ccc(OC)cc2)nnc1C(C)NC(=O)c1ccc(OC)cc1` (stereo not given), for which the fluorescence slope is -0.409 (inactive).

For `CCCCOC(=O)CN1C(=O)c2ccc(C(=O)OCCCC)cc2C1=O`, the fluorescence slope is -0.486 (inactive).

Consider `CC(C)CCNC(=O)C(c1cccs1)N(CC1CCCO1)C(=O)Cn1nnc2ccccc21` (stereo not given), for which the fluorescence slope was -0.451 (inactive).

`O=C(CNC(=O)c1ccccc1C(=O)O)c1ccccc1`: the fluorescence slope was -0.42 (inactive).

For the molecule `CS(=O)(=O)N1CCCC(C(=O)N2CCOCC2)C1` (stereo not given), the fluorescence slope is -0.566 (inactive).

For the molecule `Cc1ccc(NC(=O)C2CCCN2S(=O)(=O)c2cccc3cccnc23)cc1F` (stereo not given), the fluorescence slope was -0.55 (inactive).

As for `Cc1cc(C(=O)NCCCN2CCOCC2)n(-c2ccccc2)n1`, the fluorescence slope is -0.519 (inactive).

`CCc1nn(CC(=O)N2CCN(Cc3ccc4c(c3)OCO4)CC2)c(=O)c2cc3occc3n12`: the fluorescence slope was -0.353 (inactive).

Consider `Cc1ccc2c(c1)nnn2C1CCN(C(=O)NC23CC4CC(CC(C4)C2)C3)CC1`, for which the fluorescence slope was -0.423 (inactive).

Consider `CCN(CC)CCOC(=O)c1c(C)oc2ccc(O)cc12`, for which the fluorescence slope is -0.5 (inactive).

As to `Cc1onc(-c2ccccc2Cl)c1C(=O)NCc1cccnc1`, the fluorescence slope is -0.523 (inactive).

As to `COc1cccc(NC(=O)c2ccco2)c1`, the fluorescence slope is -0.401 (inactive).
